Only some compounds are listed: those with a hit (about 32% of all), similar ones and a draw of the others.
CYP2C19 inh: blockers of cytochrome P450 2C19 activity – biochemical, luminescence, ADME assay, primary screen. AID 778, 2007. inhibition, % at 5 µM. P33261. 96,000 tested, 21% active. CYP2C19 Supersomes, luciferin-H EGE luminescence, 30 min;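 active = CYP2C19 inhibition above a set limit at 5 µM in the primary screen, cut at about 50% in these data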
Target sequence (P33261 whole entry, looked up): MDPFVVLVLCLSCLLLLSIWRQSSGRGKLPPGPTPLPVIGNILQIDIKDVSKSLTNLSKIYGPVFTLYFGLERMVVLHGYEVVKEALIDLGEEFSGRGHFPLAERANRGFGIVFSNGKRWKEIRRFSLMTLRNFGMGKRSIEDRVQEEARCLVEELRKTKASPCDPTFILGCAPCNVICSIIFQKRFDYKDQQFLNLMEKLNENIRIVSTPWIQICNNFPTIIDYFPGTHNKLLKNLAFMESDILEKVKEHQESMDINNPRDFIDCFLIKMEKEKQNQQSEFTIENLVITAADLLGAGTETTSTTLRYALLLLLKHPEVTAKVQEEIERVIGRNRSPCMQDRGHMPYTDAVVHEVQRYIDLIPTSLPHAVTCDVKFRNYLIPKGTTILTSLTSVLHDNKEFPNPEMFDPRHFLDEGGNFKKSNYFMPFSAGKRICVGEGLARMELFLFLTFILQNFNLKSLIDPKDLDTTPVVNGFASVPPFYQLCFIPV
PostGolgi yeast: phenotypic screen on post-Golgi transport, primary screen | post-Golgi transport phenotypic cell assay | inhibition, % at 10 µM | 98,000 tested, 0.9% active | AID 739, 2007;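 also: yeast cells grown in 1536-well plates; yeast grown about 18 h at 30C before absorbance read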
CYP2C9 inhib: blockers of cytochrome P450 2C9 activity – biochemical, luminescence, ADME assay, primary screen; P11712; CYP2C9 Supersomes, luciferin-H conversion; inhibition, % at 5 µM; 96,000 tested, 20% active;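 active = blocking of liver enzyme CYP2C9 beyond about 50% at 5 µM, limit read from the data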
CYP2C9 act: human CYP2C9 activators, primary screen, biochemical, luminescence. recombinant CYP2C9, luciferin-H conversion; active compounds read high; factor 1 = untreated enzyme, 0 = blocked. Cytochrome P450 2C9 (Homo sapiens), P11712. 96,000 tested, 1.4% active. activation factor at 5 µM;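 active = activation factor of 2 or more for CYP2C9 at a 5 µM dose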
PostGolgi ctrl: growth inhibition of yeast control strain, primary screen, counter-screen for post-Golgi transport modulator project | inhibition, % at 10 µM | efflux-deficient yeast background strain, growth absorbance A615, 16 h | AID 738, 2007 | 98,000 tested, 5% active
CYP2C19 act: human CYP2C19 activators, primary screen, biochemical, luminescence | Cytochrome P450 2C19 (Homo sapiens), P33261 | recombinant CYP2C19, luciferin-H EGE luminescence; active compounds read high; 0 = fully inhibited enzyme, 1 = untreated enzyme | activation factor at 5 µM | 96,000 tested, under 10 active;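 active = activation factor of at least 2 at 5 µM in the primary screen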
A number is an active result; 0 = inactive; - = not tested or not shown. Rule as the data show it, unless noted: active = inhibition above about 30%; inactive = the rest.

SMILES	CYP2C19 inh	PostGolgi yeast	CYP2C9 inhib	CYP2C9 act	PostGolgi ctrl	CYP2C19 act
COc1ccccc1NC(=O)CSC(N)=O	0	0	0	0	0	0
Cc1cc(Nc2ccc(Cl)cc2)n(-c2ccccc2)n1	58.6	0	69.7	0	0	0
CC(=O)Nc1ccc(OCC(O)CN2CCN(Cc3ccccc3)CC2)cc1 (centres undefined)	0	0	0	0	0	0
COc1ccccc1C1NC(c2ccccc2OC)C(C)C(=O)C1C (centres undefined)	100	0	67	0	0	0
Cc1ccc(Nc2nnc(SCn3nnc4ccccc4c3=O)s2)cc1	0	0	0	0	0	0
Cn1c(=O)c2c(nc(CN3CCOCC3)n2CC(O)CO)n(C)c1=O (centres undefined)	0	0	0	0	0	0
O=C(c1ccccc1)N(Cc1cccs1)C1CCS(=O)(=O)C1 (centres undefined)	0	0	0	0	0	0
OCCN1CCN(c2nc(-c3ccccc3)nc3c2oc2ccccc23)CC1	86	0	65	0	0	0
Nc1nc2nc(SCC(=O)N3CCCc4ccccc43)[nH]c2c(=O)[nH]1	0	0	0	0	0	0
COc1ccc2oc(C)c(C(=O)Cn3ccnc3)c2c1	90	0	73	0	0	0
COc1ccc(C2C3=C(CC(C)(C)CC3=O)Nc3cc4c(cc32)OCO4)cc1 (centres undefined)	0	0	70	0	0	0
CCOc1ccc(NC(=O)CCN2CCN(S(=O)(=O)c3ccc(OC)cc3)CC2)cc1	0	0	53.2	0	0	0
O=C(N1CCCC1)N1CCN(c2ncnc3c(-c4ccc(Cl)cc4)nsc23)CC1	0	-	0	0	-	0
NC(=O)CSc1nnc(-c2cccs2)n1-c1ccccc1	0	0	0	0	0	0
COC(=O)c1ccc(CSc2nc3c(c(=O)n2-c2ccccc2)SCC3)o1	0	0	86.4	0	0	0
COc1ccc(-c2nc3ccccc3[nH]2)cc1	65	0	0	0	0	0
COCCn1c(-c2ccsc2)nc2c1c(=O)[nH]c(=O)n2CC(C)C	55	0	0	0	0	0
CCN(CC)S(=O)(=O)c1cc(C(=O)NC2=NCCS2)ccc1Cl	0	0	0	0	0	0
CCCCn1nnnc1SCC(=O)NNC(=O)C1CCCCC1	0	0	0	0	0	0
Cc1cc2c(=O)n(Cc3ccco3)c(SCC(=O)NCc3ccco3)nc2s1	0	0	0	0	0	0
O=C(c1cccs1)N(Cc1ccco1)C1CCS(=O)(=O)C1 (centres undefined)	56	0	0	0	0	0
O=C(C#Cc1ccccc1)c1cccc([N+](=O)[O-])c1	0	0	0	0	48	0
Cc1cccc2cc(CN(Cc3ccco3)S(=O)(=O)c3ccc4c(c3)OCCO4)c(=O)[nH]c12	77	0	56	0	0	0
COc1ccccc1N1CCN(C(=O)c2cc3n(n2)C(C(F)(F)F)CC(c2ccco2)N3)CC1 (centres undefined)	0	0	59	0	0	0
CNC(=O)c1nnn(Cc2ccccc2)c1NC(C)=O	0	0	0	0	0	0
SMILES	CYP2C19 inh	PostGolgi yeast	CYP2C9 inhib	CYP2C9 act	PostGolgi ctrl	CYP2C19 act
CCC(=O)N(CCC(Cc1ccccc1)c1ccc2c(c1)OCO2)Cc1ccccc1F (centres undefined)	96	0	96	0	0	0
O=C(NCCc1c[nH]c2ccccc12)c1c(Cl)nc2sccn12	0	0	0	0	0	0
CCCC1CCc2c(c3ccccc3[nH]c2=O)O1 (centres undefined)	0	0	0	0	0	0
CCOC(=O)Nc1sc(NS(=O)(=O)c2ccccc2)nc1C	0	0	81.4	0	0	0
COc1cc(NC(=O)CS(=O)(=O)c2ccc(C)cc2)cc(OC)c1OC	73	0	0	0	0	0
CC/C(=N\OC(=O)c1ccc(OC(C)C)cc1)c1ccc(C)cc1	73.1	0	61.5	0	0	0
Cc1nnc2c3cnn(-c4ccc(Cl)cc4)c3ncn12	0	-	0	0	-	0
Cc1cc(C(F)(F)F)nc(NCc2cccnc2)n1	-	0	-	-	0	-
CCCn1nc2cc(C(=O)NCC34CC5CC(CC(C5)C3)C4)ccc2c1OCC	0	0	0	0	0	0
CS(=O)(=O)N(CC(=O)N1CCCCCC1)c1ccc2c(c1)OCCO2	0	0	0	0	0	0
Cc1nc(SCC(=O)CC(=O)OC(C)C)c(C#N)c(C)c1C	64.5	0	0	0	0	0
CN(C1CCS(=O)(=O)C1)S(=O)(=O)c1cccc2nsnc12 (centres undefined)	0	0	0	0	0	0
Cc1cc(Oc2ccccc2)nc(-c2ccccc2)n1	0	0	0	0	0	0
Cn1cnc([N+](=O)[O-])c1Sc1ncccc1N	0	0	0	0	0	0
Cc1c(NCc2cc(Cl)cc(Cl)c2O)c(=O)n(-c2ccccc2)n1C	73.2	0	85.4	0	0	0
CCn1c(=O)n(CC(=O)Nc2cc(OC)c(OC)c(OC)c2)c(=O)c2ccccc21	0	0	0	0	0	0
COc1ccc(-c2noc(C3CCCN(C(=O)c4cccs4)C3)n2)cc1 (centres undefined)	85	0	89	0	0	0
CCOc1cc(NC(=O)c2ccco2)c(OCC)cc1NC(=O)c1cc(OC)c(OC)c(OC)c1	0	0	57	0	0	0
CC(C)C(=O)Nc1nnc(CCN2CCCCC2)s1	0	0	0	0	0	0
CCC(C)NC(=O)CC1Oc2ccc(Cl)cc2NC1=O (centres undefined)	0	0	0	0	0	0
Cc1ccc(-c2nnn(CC(=O)Nc3cccc4c3CCCC4)n2)o1	52	0	0	0	0	0
Cc1nn(C)c(Oc2cccc(Cl)c2)c1C(=O)Nc1ccc(F)cc1	0	0	0	0	0	0
Cc1cc(=O)n2nc(N3CCCC(C(=O)N4CCc5ccccc54)C3)sc2n1 (centres undefined)	0	0	58	0	0	0
c1ccc(-c2ccc(-c3cnc4n3CCCCC4)cc2)cc1	0	81	66	0	0	0
Brc1cnc(N2CCOCC2)nc1N1CCCCC1	58	0	0	0	0	0
Cc1cc2c(=O)n(Cc3ccco3)c(SCC(=O)N3CCCc4ccccc43)nc2s1	0	0	90.5	0	31.6	0
COc1cccc(C(=O)N2CCN(C3CCC(c4ccccc4)CC3)CC2)c1 (centres undefined)	90.9	0	0	0	0	0
CCCNC(=S)Nc1ccc2nc(-c3ccccn3)c(-c3ccccn3)nc2c1	0	0	0	0	0	0
O=C(CCn1[nH]c(=O)c2ccccc2c1=O)OC1CCCCC1	81	0	0	0	0	0

Screens as filed in PubChem.
